USP2a inh: USP2a (human) protease inhibition; USP2a enzymatic assay, qHTS inhibition; Potency, µM (series often up to 38.3 µM), for the others: top-dose activity change, negative = inhibition, most hits filed as inhibitors; 60,000 tested, 0.1% active; AID 927; note: nearly all actives have a fitted effect of over 60% in size
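20 nM USP2 core + cpd, 30 min RT; add 20 nM Ub-PLA2/20 uM NBD C6-HPC; read Ex460/Em535 at 0 h and 2.5 h. Normalized to NEM; qHTS curve fit/classification.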
Tau filament bind: tau filament binding; recombinant tau filaments, thioflavin S fluorescence, 15 h; filaments grown with octadecylsulfate alongside compound; Potency, µM (series often up to 57.1 µM), without a hit: at the highest dose activity change, negative = inhibition; 71,000 tested, 2% active; P10636; AID 596;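 note: % is set by controls: 0 for no effect and ±100 for the full control effect; actives lower thioflavin S fluorescence by blocking filaments or displacing dye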
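Assay mix: 1 uM His-tagged tau, 30 uM sodium octadecylsulfate, thioflavine S dye in HEPES/NaCl/DTT buffer. Compound is added prior to the inducer. Fluorescence after 15 h at 37 C.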
Hsp90 Hop PPI: changes Hsp90-Hop TPR2A binding signal, up or down; AlphaScreen TPR2A-His6 binding biotin-Hsp90 C-terminal peptide; Potency, µM (top dose mostly 57 µM), without a hit: top-dose activity change, negative = inhibition; 71,000 tested, 0.44% active; active = well fitted curve in either direction with a large enough effect; inconclusive = small, poorly fitted or top-dose-only effect, or another doubt; note: % is set by controls: 0 for no effect and ±100 for the full control effect
ALOX15 inhib: blocks human 15-lipoxygenase activity | P16050 | purified 15hLO-1, xylenol orange hydroperoxide absorbance | Potency, µM (highest dose often 57.1 µM), without a hit: at the top dose activity change, negative = inhibition, hits mostly inhibitors | 74,000 tested, 1.4% active; note: % is set by controls: 0 for no effect and ±100 for the full control effect; nearly all actives have a fitted effect of over 55% in size
Target sequence (P16050 whole entry, looked up): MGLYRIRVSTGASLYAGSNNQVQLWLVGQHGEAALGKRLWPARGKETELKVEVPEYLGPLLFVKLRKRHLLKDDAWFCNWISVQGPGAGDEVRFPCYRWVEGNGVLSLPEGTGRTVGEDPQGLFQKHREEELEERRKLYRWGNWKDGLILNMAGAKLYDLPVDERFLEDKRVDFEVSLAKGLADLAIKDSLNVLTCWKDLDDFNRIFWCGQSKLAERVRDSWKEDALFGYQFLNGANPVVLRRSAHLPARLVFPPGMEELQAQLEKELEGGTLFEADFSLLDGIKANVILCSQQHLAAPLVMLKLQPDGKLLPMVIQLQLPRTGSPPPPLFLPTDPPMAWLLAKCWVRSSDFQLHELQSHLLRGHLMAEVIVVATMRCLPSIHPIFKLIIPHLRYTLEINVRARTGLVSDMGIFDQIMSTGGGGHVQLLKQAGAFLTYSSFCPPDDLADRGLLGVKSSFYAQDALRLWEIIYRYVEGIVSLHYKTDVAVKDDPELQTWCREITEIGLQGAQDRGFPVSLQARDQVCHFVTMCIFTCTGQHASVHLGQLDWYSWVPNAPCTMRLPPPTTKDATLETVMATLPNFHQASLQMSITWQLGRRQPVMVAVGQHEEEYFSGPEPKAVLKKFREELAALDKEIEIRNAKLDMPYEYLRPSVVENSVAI
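40 nM 15hLO-1 + cpd, 15 min RT; start w/ 50 uM AA (final), 6 min RT; stop/detect w/ 200 uM XO + 300 uM Fe(II) in 50 mM H2SO4, 30 min; A573/A405. Buffer 25 mM Hepes pH 7.5, 0.01% Triton X-100. No-enzyme wells as negative control.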
The depositor's hits bear a star; ? = inconclusive; . = no result shown; ! = repeats disagree; [ ] = dose if it differs, or a comment. The list is not random: actives were taken first. Their share in the collection is about 3.2%. Unless noted, calls come from the whole dose curve; as a rule, active = well fitted curve in the direction sought with a large enough effect; inconclusive = small, poorly fitted or top-dose-only effect, or another doubt; inactive = no such curve, though single readings can be large; an effect the other way counts as inactive or inconclusive. Potency is the fitted concentration of half-maximal effect.

SMILES	USP2a inh	Tau filament bind	Hsp90 Hop PPI	ALOX15 inhib
Cc1nn(-c2ccccc2)c2c1C(O)n1c(nc3ccccc31)S2 (configuration not stated)	7%	392%	-1%	-8%
Cc1cc(NC(=O)Nc2ccc(N(C)C)cc2)c2cc(F)cc(F)c2n1	.	32µM*	7.9µM*	-4%[25.6 µM]
Cc1ccccc1-c1cc(-c2ccccc2O)n[nH]1	?	?	4%	16µM*
COc1cccc(Cn2c(=O)c(-c3ccc(F)cc3)nc3cncnc32)c1	8%	?	-3%	?
Fc1ccc(Nc2ccnc(-c3ccoc3)n2)cc1	156%	13µM*	-23%	?
CCN1CCN(c2nc3ccccc3nc2C(C#N)C(=O)OCc2ccccc2)CC1 (configuration not stated)	41%	1.3µM*	-21%	-10%
C=CCn1c(SCC(=O)NCCCC)nc2scc(-c3ccco3)c2c1=O	0%	148%	-8%	5µM*
O=S(=O)(O)c1cc(S(=O)(=O)O)c2c(N=Nc3cccc4ccccc34)c(O)ccc2c1	.	4µM*	?	-6%[11.4 µM]
Cc1ccc(-c2nc3nc4ccccc4nc3n2Cc2ccco2)cc1	39%	16µM*	-1%	?
CC(C)(C)C1CCc2c(sc3c2C(=O)NC(c2ccco2)N3)C1 (configuration not stated)	11%	?	-9%	-30%
O=C(Nc1cccc(-c2nc3cccnc3s2)c1)c1ccco1	38%	13%	-3%	-3%
COc1ccccc1CN1CCCC2(CCNCC2)C1	22%	2%	-8%	23%
C/C(=C\c1ccccc1)CN1CCN(c2ccccc2)CC1	?	-20%	10%	16µM*
CCCc1nc(S(=O)(=O)Cc2ccc(Cl)cc2Cl)n[nH]1	-5%	-5%	-2%	14%
O=C1CC(Nc2ccc(N3CCOCC3)cc2)C(=O)N1c1ccccc1F (configuration not stated)	.	-12%	-9%	20µM*
O=C1C(Cl)=C(N2CCCCC2)C(=O)N1c1ccccc1Cl	-8%	4%	?	?
O=C(NCCN1CCN(c2ccccc2)CC1)c1cccn2c(=O)c3cc(Cl)ccc3nc12	-2%	16µM*	-2%	-5%
CCCCC#CC1C=CC(Oc2ccc(OC)cc2)C(CO)O1 (configuration not stated)	.	.	.	-2%[11.4 µM]
CN(C)c1ncc2nc(-c3ccc(F)cc3)c(=O)n(CCC#N)c2n1	53%	179%	-3%	-3%
COc1ccc2[nH]cc(CCNc3ncncc3-c3ccc(N(C)C)cc3)c2c1	-9%	25µM*	?	-2%
Cc1ccc2ccc3cccc4ccc1c2c34	.	16%	40µM*	-5%
CN1CCCC[C@@H]1CCN1CCCCC1	.	2%[11.4 µM]	-4%[11 µM]	5%[11.4 µM]
O=C1C(Cl)=C(Sc2nnc3c4ccccc4c4ccccc4c3n2)C(=O)c2ccccc21	.	107%[11.4 µM]	-13%[11 µM]	-23%[11.4 µM]
COc1ccc2[nH]c(C(=O)O)c(NS(=O)(=O)c3ccc(OC)c(OC)c3)c2c1	2%	20µM*	-13%	-22%
CC(C)=CCc1c2c(c3occ(-c4ccc(O)c(O)c4)c(=O)c3c1O)C=CC(C)(C)O2	?	3.2µM*	-6%[11 µM]	4µM*
SMILES	USP2a inh	Tau filament bind	Hsp90 Hop PPI	ALOX15 inhib
O=c1oc(-c2ccco2)nc2ccccc12	-6%	42%	-5%	-6%
O=C(NC[C@H]1CCCCN1)c1cc(OCC(F)(F)F)ccc1OCC(F)(F)F	-1%	40µM*!	-6%	-3%[25.6 µM]
COc1ccc2oc(C(=O)c3ccccc3)c(NC(=O)CN3CCN(C)CC3)c2c1	55%	4µM*	-5%	-4%
N#Cc1sc2nc(-c3ccccc3)cc(-c3ccco3)c2c1N	24%	2.5µM*	-18%	4µM*
C1=C(c2ccccc2)CCN(c2ncnc3nc[nH]c23)C1	.	-5%	-2%	25µM*
Cc1nc2cnc(Oc3ccccc3)nc2n(CCC#N)c1=O	-3%	-6%	2%	4%
Cn1cc(C2NC(=O)c3c(sc4c3CCCC4)N2)c2ccccc21 (configuration not stated)	.	3.2µM*	-9%	-15%
CC1(C)CC(=O)C2=C(C1)NC(SCC(=O)Nc1ccccc1)=C(C#N)C2c1ccco1 (configuration not stated)	20%	13µM*	26%	-10%
O=C(/C=C/Nc1cccc(O)c1)c1ccccc1	26%	-5%	?	13µM*
COc1ccc(O[C@H]2C=C[C@@H](c3ccccc3)O[C@H]2COC(=O)CC/C(C)=N/OCC[C@@H]2C=C[C@H](OC(C)=O)[C@H](COC(C)=O)O2)cc1	.	.	.	-1%[11.4 µM]
COc1ccc2c(c1)N(C[C@@H](C)CN(C)C)c1ccccc1S2	9%[17.1 µM]	10µM*	-7%[26 µM]	-3%[25.6 µM]
COc1ccc(-c2nc3cnc(N4CCN(C)CC4)nc3n(Cc3cccs3)c2=O)cc1	273%	262%	-5%	-29%
OC(CCN1CCCC1)(c1ccccc1)C1CCCCC1 (configuration not stated)	-1%	.	.	4%
C[C@@]1(C(NS(=O)(=O)c2cccc3cccnc23)c2ccc(-c3ccccc3)cc2)C[C@H]1C1CCCCC1 (some centres not stated)	.	-2%	-12%	.
CN1C=CC=C/C1=C(\C#N)c1nc2ccccc2[nH]1	-5%	32µM*	-7%	-8%
O=C(Nc1nc(-c2ccc(Cl)s2)cs1)c1ccncc1	24%	25µM*	-2%	-1%
Cc1onc(-c2ccccc2)c1C(=O)Nc1nnc(COc2ccc(Cl)cc2)s1	49%	3%	-1%	7.9µM*
Cn1cccc1C(=O)N1CCC2(CC1)CCN(C(c1ccccc1)c1ccccc1)CC2	104%	-4%	-5%	-12%
NC1=CC(=O)c2cccc3cccc1c23	37%	62%	-18%	5µM*
C=CCSC1=N/C(=C\C=C\c2ccco2)C(=O)S1	?	10µM*	?	20µM*
CNS(=O)(=O)c1ccccc1C(=N)c1ccccc1	.	6%[11.4 µM]	-2%[11 µM]	2%[11.4 µM]
CCOC(=O)C1CCN(Cc2ccc(O)c3ncccc23)CC1	10%	-16%	5µM*	14%
N#Cc1c(N)oc(-c2ccc3c(c2)OCO3)c1-c1ccc2c(c1)OCO2	25%	-12%	-7%	25µM*
COCC(=O)N1CCC2(CC1)CN(c1cccc(-c3ccccc3)c1)C2	102%	-6%	-13%	-8%
Cc1ccc(S(=O)(=O)Nc2ccccc2C=O)cc1	.	-1%[11.4 µM]	-2%[11 µM]	7%[11.4 µM]
SMILES	USP2a inh	Tau filament bind	Hsp90 Hop PPI	ALOX15 inhib
COc1cccc(-c2cc(NCc3ccccc3)ncn2)c1	23%	10%	6%	5%
CC(C)OCCCNc1ncnc2c1[nH]c1ccccc12	2%	0%	-8%	-27%
CCN1CCCC1CNC(=O)c1ccc(-n2c(=O)c(=O)[nH]c3ccccc32)cc1 (configuration not stated)	.	.	.	-1%
N#C/C(=C\c1c[nH]c2ccccc12)C(=O)c1ccc(O)c(O)c1	?	-2%	?	0.25µM*
COCCn1c(C)cc(C(=O)CSc2nc(C)nc3sc4c(c23)CCC4)c1C	9%	3%	-5%	-10%
CC#CCOCC/C=C1/c2ccccc2C(OC)C1C (configuration not stated)	.	.	.	3%[11.4 µM]
